# IL1B secr inh: inflammasome signaling inhibition, IL-1 beta readout; activity change, % at 57.5 µM; 360,000 compounds, 4.7% hits; THP-1 LPS/ATP IL-1B secretion, AlphaLISA, 16 h; hits give low values; AID 743279; in the data active = activity change below about -50%; inconclusive = mostly about -30% to -49%
#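 THP-1 cells pretreated 1 hr with compounds (up to 57.5 uM final), then stimulated with LPS (250 ng/mL final) plus ATP (1.25 mM final); secreted IL-1B measured by AlphaLISA after 16 hr, decreased signal indicating inhibition.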
# HT1080 IDH1KD tx: HT-1080 IDH1 knockdown cell toxicity (counter line). HT-1080 IDH1 knockdown viability, ATP luminescence, 48 h. Potency, µM (doses to about 46.1 µM), actives largely listed as cytotoxic. 360,000 compounds, 2% hits
#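 % activity derives from luminescence (CellTiter-Glo), normalised to DMSO and no-cell wells. HT-1080-IDH1KD cells, 750/well, had 48 h compound exposure at 37 °C.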
# HT1080NT lethal: kills 2HG-producing HT-1080-NT fibrosarcoma cells; HT-1080-NT fibrosarcoma viability, CellTiter-Glo ATP luminescence, 48 h; 360,000 compounds, 1.6% hits; Potency, µM (doses to about 46.1 µM), hits mostly cytotoxic;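 also: NT is the 2HG producing partner of a matched IDH1 knockdown line; nearly all actives have a fitted effect of over 55% in size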
#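 Compounds were tested in concentration-response format on HT-1080-NT cells for 48 hours at 37 degrees C. Cell viability came from CellTiter-Glo luminescence; curves were classified by r2, response magnitude and activity.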
# TDP1 cell CPT: DT40-hTDP1 cell growth loss with CPT; chicken DT40 Tdp1-/-;hTDP1 cells + 20 nM CPT, ATP luminescence, 48 h; Potency, µM (doses to about 46.2 µM), most hits filed as inhibitors; 420,000 compounds, 12% hits; AID 686979; also: nearly all actives have a fitted effect of over 55% in size
#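 Chicken DT40 Tdp1-/- cells stably complemented with human TDP1 were seeded at 400 cells/well in medium containing 20 nM camptothecin, exposed to pin-transferred compounds, and grown at 37 °C for at least 48 hr. Viability was read as ATP luminescence.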
# TDP1 cell noCPT: qHTS for Inhibitors of human tyrosyl-DNA phosphodiesterase 1 (TDP1): qHTS in cells in absence of CPT | DT40 Tdp1-/- hTDP1 cells, no CPT, ATP luminescence, 48 h | Potency, µM (doses to about 46.2 µM), hits mostly inhibitors | 420,000 compounds, 15% hits; also: nearly all actives have a fitted effect of over 55% in size
#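 Seeded 400 DT40-hTDP1 cells/well (vehicle DMSO, no 20 nM CPT); pinned compounds; ≥48 hr at 37 °C; CellTiter-Glo luminescence as viability measure.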
# A number is an active result; – = inactive; ? = inconclusive; · = not tested or not shown; [ ] = dose if it differs, or a comment. A selection: hits, their analogues and other compounds. The true share with any hit is near 19%. Unless noted, calls follow the shape of the dose curve; as a rule, active = well fitted curve in the direction sought with a large enough effect; inconclusive = small, poorly fitted or top-dose-only effect, or another doubt; inactive = no such curve, though single readings can be large; an effect the other way counts as inactive or inconclusive.
SMILES,IL1B secr inh,HT1080 IDH1KD tx,HT1080NT lethal,TDP1 cell CPT,TDP1 cell noCPT
Cc1oc(-c2ccccc2)nc1CN1C(=O)C(C)N=C(c2ccccc2F)c2cc(Cl)ccc21 (centres undefined),–,–,–,?,?
ClCCOCCCl,–,–,–,–,?
Cc1oc(-c2ccc(Cl)cc2)nc1CN1C(=O)CN=C(c2ccccc2)c2ccccc21,·,·,·,?,15µM
COc1ccc(C(=O)Nc2ccccc2-c2nnn(CC(=O)Nc3ccc4c(c3)OCCO4)n2)cc1,–,–,–,?,?
C=C[C@H](Cc1ccccc1)N(Cc1ccccc1)S(=O)(=O)N(Cc1ccccc1)[C@H](C=C)Cc1ccccc1,–,–,–,?,13µM
CNCC/C=C\c1cccnc1,·,·,·,–,–
CCOC(=O)C1(c2ccccc2)CCCN(C)CC1 (centres undefined),·,·,·,–,–
COc1cc(CN2C(=O)NC(=O)C3(Cc4cc(C)ccc4N(C)C3)C2=O)cc(OC)c1 (centres undefined),–,?,?,?,0.0103µM
CSc1ccccc1C(=O)C1CCCN(Cc2ccn[nH]2)C1 (centres undefined),–,–,–,–,–
CN1C(=O)C(=Cc2ccccc2OCc2ccc(C(=O)O)cc2)C(=O)N(C)C1=O,–,–,–,–,–
C[C@]12CCC3C(CC[C@H]4C[C@H](O)[C@H](O)C[C@]34C)C1CC[C@@H]2O (some centres undefined),–,–,–,20.6µM,?
C[C@H]1COC(=O)[C@@H](Cc2ccc(F)cc2)CC/C=C/C[C@H](CC(=O)N(CCO)Cc2ccccc2)C(=O)N1,–,–,–,16µM,16µM
CCCCCCCCN1C(=O)[C@H](CC(=O)NCCCC)C[C@@]2(C(=O)OCC)CCCC=C12,–,?,?,9.2µM,12µM
CC1=C(N2CC2)C(=O)C(CO)=C(N2CC2)C1=O,-99,0.0058µM,?,0.026µM,0.029µM
CC(Oc1ccc(Cl)cc1Cl)c1nc(-c2ccc(NC(=O)c3ccncc3)cc2)no1 (centres undefined),–,?,–[9.24 µM],15µM,8.2µM
Cc1c(C(=O)Nc2ccccc2Cl)oc2ccc(S(=O)(=O)N3CCCCC3)cc12,·,·,·,20.6µM,16.4µM
COC(=O)C1=C(c2ccc(F)cc2OCc2ccccc2)C[C@@H]2CC[C@H]1N2C(=O)NCc1ccc(Br)cc1,-60,–,–,?,15µM
CCCc1nc2ccccc2c(=O)n1-c1cccc(OC)c1,–,–,–,18µM,?
COc1ccc(OC)c2c1CCC1NCCOC21 (centres undefined),–,–,–,–,–
c1csc(CN2CC[C@@]3(CCCNC3)C2)n1,·,·,·,–,–
COc1ccc(NC(=O)CCc2nc(C3=CCN(Cc4cccc(Cl)c4)CC3)no2)cc1OC,·,·,·,16µM,12µM
Cc1cc(O)c(CN2CC=C(c3ccccc3)CC2)cc1C(C)C,–,–,–,?,?
COc1ccc(-c2cc(=NCCC(=O)O)c3cc(C)ccc3o2)cc1,-58.1,–,–,–,–
O=C(CCl)Nc1nccs1,-62,?,?,2.6µM,5.8µM
c1cnc2c(c1)ncn2C1CCNCC1,·,·,·,?,–
SMILES,IL1B secr inh,HT1080 IDH1KD tx,HT1080NT lethal,TDP1 cell CPT,TDP1 cell noCPT
COC(=O)C1=C(c2ccc(Cl)c(C(F)(F)F)c2)C[C@@H]2CC[C@H]1N2C(=O)NCCOc1ccccc1Cl,-82,?,?,?,?
Nc1c(C(=O)NCc2ccco2)c2nc3ccccc3nc2n1Cc1ccccc1,?,–,–,16µM,26µM
CCCCCCCCN1C(=O)[C@H](CC(=O)N2CCCCC2)C[C@@]2(C(=O)OCC)CCCC=C12,?,?,?,7.3µM,5.8µM
Fc1ccc(CNCCc2c[nH]c3ccccc23)cc1,-81,?,?,?,4.6µM
COC(=O)C1=C(c2ccc(F)cc2OCc2ccccc2)C[C@@H]2CC[C@H]1N2C(=O)NCCN1CCOCC1,–,–,–,–,?
CCN(C1CCCCC1)S(=O)(=O)c1ccc(S(=O)(=O)N(CC(=O)Nc2ccccc2)C2CC2)cc1,–,–,–,?,?
Oc1ccc(Cl)cc1Cc1ccccc1,–,–,–,30.6µM,21.7µM
O=C(c1ccc(F)c([N+](=O)[O-])c1)N1CC2CC(C1)c1cccc(=O)n1C2 (centres undefined),-52,–,–,–,?
CCCCC/C=C\C[C@@H](/C=C/C=C\C/C=C\CCCC(=O)O)OO,·,·,·,–[0.628 µM],–[0.628 µM]
ClC1=C(Cl)C2(Cl)C3C4C=CC(C4)C3C1(Cl)C2(Cl)Cl (centres undefined),·,·,·,–,–
CCCN(CCC)c1c([N+](=O)[O-])cc(C(F)(F)F)cc1[N+](=O)[O-],·,·,·,–,–
O=C(Nc1ccc2ccccc2c1)c1nn(C23CC4CC(CC(C4)C2)C3)cc1Br,–,–,–,18µM,21µM
CCCCOC1NC(=O)NC(=O)C1(F)C(=O)OCC (centres undefined),–,–,–,?,?
C=C(COC(C)=O)CC1CC(O)[C@]2(C)OC3CC4OC5C[C@]6(C)O[C@]7(C)CCC8OC9C[C@]%10(C)OC%11C(C)=CC(=O)OC%11CC%10OC9C[C@@H](C)C8OC7CC6O[C@]5(C)C/C=C\C4OC3CC2O1 (some centres undefined),–,–,–,23µM,?
CN1C(=O)C(=Cc2ccccc2OS(=O)(=O)c2ccccc2)C(=O)N(C)C1=O,–,–,–,?,?
O=P(N1CCCCCC1)(N1CCCCCC1)N1CC1,–,–,–,?,–
O=C1CN=C(c2ccccc2Cl)c2cc(Br)ccc2N1,–,–,–,–,?
CC(C)[C@H]1C(=O)O[C@H](C(C)C)C(=O)N(C)[C@@H](C(C)C)C(=O)O[C@H](C(C)C)C(=O)N(C)[C@@H](C(C)C)C(=O)O[C@H](C(C)C)C(=O)N1C,–,3.3µM,4.1µM,3.3µM,4.1µM
CCCN1CCCC(C(=O)c2cc(C)c(OC)c(C)c2)C1 (centres undefined),–,–,–,?,?
Cc1cc(C)cc(OCC(=O)Nc2ccc(Cl)cc2C(=O)c2ccccc2)c1,·,·,·,–,–
CCCCNCC(O)c1ccc(O)cc1 (centres undefined),·,·,·,–,–
CC(C)N(C(=O)CSc1nnc(-c2cc3ccccc3cc2O)n1Cc1ccco1)C(C)C,–,?,?,13µM,21µM
CC(=O)OCC1=C(C(=O)O)N2C(=O)C(NC(=O)CCCC(N)C(=O)O)C2SC1 (centres undefined),·,·,·,?,–
COc1ccc(CN2CCc3nc(N4CCN(c5ccc(F)cc5)CC4)ncc3C2)c(OC)c1OC,·,·,·,5.8µM,4.61µM
CCC(CC)COC(=O)C(C#N)c1nc2ccccc2nc1N1CCN(CC)CC1 (centres undefined),-60.3,?,?,20.6µM,?
CN(C)c1ccc(C(O)P(=O)(OC2CCCCC2)OC2CCCCC2)cc1 (centres undefined),–,–,–,?,–
CC(N)Cc1ccc2c(c1)OCO2 (centres undefined),·,·,·,–,–

# Source: PubChem BioAssay (National Center for Advancing Translational Sciences (NCATS))
